Cav3 T inh: Cav3.2 calcium influx blockers – cell-based, Fluo-4 calcium fluorescence, FDSS, MLSMR library, primary screen; Voltage-dependent T-type calcium channel subunit alpha-1H (Homo sapiens), O95180; Cav3.2-expressing cells; stronger effect = lower value; B-score at 10 µM; actives 4% (n = 100,000);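 active = single-dose well whose peak fluorescence ratio is a statistical outlier from its plate by either plate-standardised score or position-corrected B-score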
M1 antagonist: antagonists of rat M1 muscarinic receptor; actives 3.4% (n = 64,000); Muscarinic acetylcholine receptor M1 (Rattus norvegicus), P08482; B-score at 10 µM; CHO-M1 cells, Fluo-4 calcium, ACh EC80 antagonist mode; stronger effect = lower value;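 active = calcium fluorescence response, raw or row-and-column corrected B-score, differing from the plate sample mean either way at a set confidence level, mostly lower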
M1 ag: M1 muscarinic receptor agonists, primary screen, CHO-M1 cells, Fluo-4 calcium, agonist mode | Muscarinic acetylcholine receptor M1 | Fluo-4 calcium fluorescence; stronger effect = higher value | B-score at 10 µM | actives 3% (n = 64,000);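 active = fluorescence rise, raw or as B-score row- and column-corrected plate score, outside the 99.7% band of its plate's samples, either direction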
PTK2B oligo ant: antagonists of Pyk2 self-association, primary screen, Q293 cells, FERM NanoBiT luminescence, HTS. stronger effect = lower value. Protein-tyrosine kinase 2-beta (Homo sapiens), Q14289. AID 1347419, 2020. z-score (the deposit names both 25 µM and 10 µM). actives 0.83% (n = 99,000);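 active = Z-score of -3 or lower, scaled per plate to the spread of control and sample wells; inactive = z-score above -3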;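 also: negative z-score means lost luminescence so less FERM oligomerization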
* = called active by the depositor; . = no result given. Sampled rows, rich in hits. Any-hit rate of the full collection: about 7.1%.

SMILES | Cav3 T inh | M1 antagonist | M1 ag | PTK2B oligo ant
Cc1ccc(C2C=C(c3ccccc3)Nc3ncnn32)cc1 (centres undefined) | -0.46 | . | . | .
Cc1ccc(/C=N/NC(=O)CSCc2ccc(Cl)cc2)cc1 | -1.37 | . | . | -0.42
O=C(CCc1nc(-c2ccccc2)c(-c2ccccc2)o1)OCc1ccc(Cl)cc1 | -4.31* | . | . | 0.27
O=C1Nc2cc(Cl)ccc2Nc2cscc21 | -2.08 | . | . | .
COc1ccc(CCNC(=O)COc2ccc(S(=O)(=O)NC(C)C)cc2Cl)cc1OC | 0.0338 | . | . | 0.65
COC(=O)c1ccccc1NC(=O)c1cccc(NC(=O)CSCc2ccccc2)c1C | -0.31 | . | . | 0.09
C1=C(c2ccc(-c3ccccc3)cc2)Nc2ncnn2C1c1ccco1 (centres undefined) | . | -1.59 | 43.6* | -1.56
CC1CCc2nc(NC(=O)CN3CCN(c4ccccc4)CC3)sc2C1 (centres undefined) | -2.12 | -0.0393 | -0.029 | 0
O=C(Nc1cccc(C(F)(F)F)c1)c1cc(S(=O)(=O)N2CCCCC2)ccc1N1CCOCC1 | . | 0.0535 | -0.0745 | -0.19
Cc1cccc(-c2noc(CN(C(=O)C(c3ccccc3)c3ccccc3)C(C)C)n2)c1 | -6.72* | . | . | .
Cc1ccccc1NCCNc1ccccc1C | -0.537 | . | . | -0.17
CCC(C)(C)n1nnnc1CN1CCN(C(c2ccccc2)c2ccccc2)CC1 | -3.42* | . | . | -1.44
CN(Cc1ccccc1)c1nc(N)c([N+](=O)[O-])c(Nc2cccc(F)c2)n1 | -0.511 | . | . | -0.84
Cc1cc(SCC(=O)N2CCC(c3noc4ccc(F)cc34)CC2)nc2ccccc12 | -4.98* | -0.688 | -0.437 | -0.89
COC(=O)C1CCN(c2nc3ccccc3nc2C(C#N)C(=O)NCCc2ccccc2)CC1 (centres undefined) | -1.97 | 0.106 | 25* | -0.63
C=CC[C@]12C[C@@H](OC)C(=O)C=C1O[C@@H](c1ccc(OC)c(OC)c1)[C@H]2C | 1.83 | . | . | .
Cc1ccc(/C=N/NC(=O)c2cc(C3CC3)nc3ccccc23)o1 | . | . | . | 0.66
CCOC(=O)CSCC(=O)Nc1c(C(=O)C2CC2)oc2ccccc12 | -4.69* | . | . | 3.09
Cc1nc(SCC(=O)N2CCc3ccccc32)n[nH]1 | 0.377 | . | . | -0.45
COC(=O)Nc1ccc2c(c1)N(C(=O)CCN1CCN3CCCC3C1)c1ccccc1S2 (centres undefined) | 0.631 | -1.1 | -0.618 | 0.39
CCOC(=O)NC(NC(=S)Nc1ccccc1[N+](=O)[O-])C(Cl)(Cl)Cl (centres undefined) | -1.42 | . | . | 0.91
COc1cc2ccccc2c2c1CCCC2=O | -0.871 | . | . | 0.17
O=C(CCc1nc(-c2ccccc2)c(-c2ccccc2)o1)OCc1ccc(Br)cc1 | -3.51 | . | . | 0.28
CCc1ccc(NSc2ccccc2[N+](=O)[O-])cc1 | -0.888 | . | . | -3.02*
CC1(c2ccccc2)CC(C)(C)N2C(=O)C3(C(C#N)=C(N)Oc4cc(O)ccc43)c3cccc1c32 (centres undefined) | -4.86* | . | . | -1.64
SMILES | Cav3 T inh | M1 antagonist | M1 ag | PTK2B oligo ant
O=P(COc1ccccc1)(c1ccccc1)c1ccccc1 | -0.972 | . | . | -0.37
CC1CCc2c(sc(NS(=O)(=O)c3ccccc3)c2C(=O)OC(C)C)C1 (centres undefined) | -5.1* | . | . | 0.6
C=CCOC(=O)c1sc(N2C(=O)c3oc4ccccc4c(=O)c3C2c2ccco2)nc1C (centres undefined) | . | 0.218 | -0.386 | .
COCC(C)NC(C(=O)Nc1ccc(C)c(Cl)c1)c1ccccc1 (centres undefined) | . | . | . | -1
CCn1c(=NC(=O)CSC(C)=O)sc2cc(OC)ccc21 | -6.67* | 0.35 | 0.529 | .
Cn1c(CNc2cccc(Cl)c2)nnc1SCC(=O)OC1CCCCC1 | -8.54* | -2.75 | -0.678 | 0.19
C[C@@H]1CCC[C@@]2(O[C@H](CCO)C[C@H](O)[C@H]2O)O1 | 1.59 | . | . | .
COc1cc(C)nc(N2CCCC(C(=O)NC3CCC(C)CC3)C2)n1 (centres undefined) | -0.275 | -15.8* | 1.12 | .
O=C(CCN1CCCCC1)c1ccccc1 | 0.59 | . | . | 0
Cc1ccccc1CSc1nccn1-c1ccccc1 | -3.59 | . | . | -0.76
CCOc1ccc(C(=O)NCC(=O)OCC(=O)N2C(C)CCCC2C)cc1 (centres undefined) | -0.383 | . | . | 1.18
COc1ccc(Oc2c(C)oc3c(CN4CCOCC4)c(O)ccc3c2=O)cc1 | -0.52 | . | . | 0.1
N#CC(c1cccc(Cl)c1)c1ccc2c(C(F)(F)F)cc(C(F)(F)F)nc2n1 (centres undefined) | -9.17* | . | . | -2.53
COc1cccc(/C=N/NC(=O)CO/N=C(\C)c2cccs2)c1OC | . | . | . | -0.16
COc1ccc(C(c2nnnn2Cc2ccccc2)N2CCN(c3nc4ccccc4s3)CC2)cc1 (centres undefined) | -4.83* | -1.86 | -0.663 | -4.09*
CC(C)(C)C(=O)NCCCc1nc2ccccc2n1CCCOc1ccc(Cl)cc1 | -6.68* | . | . | -0.53
CC(C)N(Cc1nc(-c2ccccc2)no1)C(=O)CSc1ccccc1 | -4.24* | -0.388 | -0.619 | 0.57
Cc1ccc(CN2CCN(CC(=O)NC(C)CCc3ccccc3)C2=O)cc1 (centres undefined) | -5.7* | . | . | .
CCN(CC)CCOC(=O)c1ccc(NC(=O)C(C)NC(=O)C23CC4CC(CC(C4)C2)C3)cc1 (centres undefined) | . | . | . | 0.62
C=C(C)COc1ccc(-c2nc(N)ncc2Oc2ccccc2OC)c(O)c1 | 0.295 | 0.0216 | 0.382 | -4.28*
CCNS(=O)(=O)c1ccc(Br)c(OC)c1 | 0.433 | . | . | -0.68
OC(CNCc1ccc(F)cc1)(c1ccc(F)cc1)c1ccc(F)cc1 | -4.17* | . | . | 0.31
O=C(CC1CCCCC1)c1c(O)c2ccccc2oc1=O | -7.61* | -0.249 | -0.0364 | 0.23
Cc1ccc(C(=O)Nn2c(N)c(S(=O)(=O)c3ccc(C)cc3)c3nc4ccccc4nc32)cc1 | -5.46* | . | . | -0.27
CCOc1cc2nc(-c3ccc(OC)c(OC)c3)nc(N3CCOCC3)c2cc1OC | -5.97* | -0.455 | 4.72 | .
SMILES | Cav3 T inh | M1 antagonist | M1 ag | PTK2B oligo ant
COc1ccccc1Nc1cc(C(=O)NCCCN2CCOCC2)c2ccccc2n1 | -0.43 | -0.381 | 1.51 | .
CCC(C)NC(=O)C1CCCN(c2nc(C)cc(OC)n2)C1 (centres undefined) | -0.666 | . | . | -1.07
CC1=CC(C)(C)N2C(=O)C3(N=C(N)NC(Nc4ccccc4)=N3)c3cc(C)cc1c32 (centres undefined) | -3.71* | -0.111 | -0.242 | -0.01
CCOC(=O)c1c(NC(=O)CN2CCCCC2)sc2c1CCC(C=O)=C2Cl | 0.016 | . | . | -3.11*
C#CCNC(=O)C1=C[C@@H](C2CCCCC2)[C@H](CCCO)[C@@H](OCC)O1 | 0.197 | . | . | .
COC(=O)c1cc(NC(=O)c2cccc(C(F)(F)F)c2)c(=O)oc1C/C=N/OCc1cccc(Cl)c1Cl | -4.59* | . | . | 2.32
COc1ccc(N(CC(=O)Nc2cccc(C)c2C)S(=O)(=O)c2c(C)n[nH]c2C)cc1 | -0.353 | -0.833 | 1.56 | -3.26*

Screens: PubChem BioAssay, several laboratories
